Reference: PubChem BioAssay (NCI)
The panel holds about 79,000 compounds, 15% with a hit somewhere; the sample as a whole holds those more often. The source made the active and inactive calls. Rule as the data show it: active = growth inhibition above about 70%; inactive = the rest. Where a SMILES comes first, the peptide text is derived from it. The star is where a group is joined. OtBu = CC(C)(C)O*

Assays:
[1] = NCI Yeast Anticancer Drug Screen. Data for the rad50 strain (AID 155);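 also: 0% = growth of vehicle-only cultures of the same strain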; settings: S. cerevisiae rad50 strain growth inhibition; at 50.0 µM; active compounds read high
In short: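 Compounds were tested on a yeast strain with an engineered DNA damage repair alteration; the reported value is growth inhibition normalised to vehicle treatment.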

[2] = NCI Yeast Anticancer Drug Screen. Data for the mec2-1 strain (AID 157); settings: S. cerevisiae mec2-1 strain, at 50.0 µM, active compounds read high
In short: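 mec2-1 yeast strain, carrying an alteration in DNA damage repair or cell cycle control, was exposed to compounds; growth inhibition was measured relative to vehicle-treated controls.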

[3] = NCI Yeast Anticancer Drug Screen. Data for the sgs1 mgt1 strain (AID 161);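 also: 0% = growth of cultures given vehicle only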; settings: S. cerevisiae sgs1 mgt1 strain, at 50.0 µM, active compounds read high
In short: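 Compounds are added to genetically altered yeast, and growth is compared with cultures given vehicle alone to give percent inhibition.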

[4] = NCI Yeast Anticancer Drug Screen. Data for the cln2 rad14 strain (AID 165);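 also: 0% = growth equal to vehicle treated cultures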; settings: S. cerevisiae cln2 rad14 strain, at 50.0 µM, active compounds read high
In short: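 Yeast carrying cln2 and rad14 alterations (cell cycle control and DNA damage repair) were exposed to compounds. Growth inhibition was measured against vehicle-treated controls.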

[5] = NCI Yeast Anticancer Drug Screen. Data for the bub3 strain (AID 167); settings: S. cerevisiae bub3 mutant strain, at 50.0 µM, active compounds read high
In short: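 Growth of a checkpoint-deficient yeast mutant is measured after compound exposure. Values represent inhibition relative to vehicle.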

[6] = NCI Yeast Anticancer Drug Screen. Data for the mlh1 rad18 strain (AID 175); settings: S. cerevisiae mlh1 rad18 strain growth inhibition; at 50.0 µM; active compounds read high
In short: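 Growth inhibition of the yeast strain was measured after compound exposure and expressed relative to vehicle-treated controls. The strain carries defined defects in DNA damage repair.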

Measured: growth inhibition

COc1ccc2c(c1)-c1cc(OC)ccc1C2c1ccccc1
inactive: [1] -1.1% | [2] -9.15% | [3] -7.6% | [4] -57.5% | [5] 5.15% | [6] -7.25%

C[Si](C)(OCCS(=O)(=O)O)C1S(=O)(=O)OCCOS1(=O)=O
inactive: [1] -18.7% | [2] -21.4% | [3] -12.9% | [4] 8.6% | [5] -16.8% | [6] -18.4%

CC(=O)Nc1ccc(/C=C/C(=O)O)cc1
inactive: [1] -38.6% | [2] -30.6% | [3] -21.7% | [4] -6.05% | [5] -31.2% | [6] -30.8%

CSc1ccc(NC(=O)Nc2ccccc2C(F)(F)F)cc1
inactive: [1] 2.05% | [2] -3.25% | [3] 18.4% | [4] -9.85% | [5] 34.5% | [6] 27%

O=C(Cc1ccccc1CC(=O)Oc1ccccc1)Oc1ccccc1
inactive: [1] 9.1% | [2] -3.9% | [3] 10.8% | [4] 5.2% | [5] 18.9% | [6] 5.75%

Clc1cccc(-c2sc(-c3cccs3)cc2Cc2cccs2)c1
inactive: [1] -42.8% | [2] -39.8% | [3] -29.4% | [4] 2.2% | [5] -9.2% | [6] -14.5%

Cc1cnc2cc(Cl)ccc2c1NCCN(CC(C)C)CC(C)C
inactive: [1] -11% | [2] 0.7% | [3] -10.6% | [4] -22.5% | [5] 0.05% | [6] -30.8%

CC1(c2ccc(Cl)s2)NC(=O)NC1=O (stereo not given)
inactive: [1] -1% | [2] -4.65% | [3] -6.45% | [4] -45.8% | [5] 1.9% | [6] -13.5%

O=C(O)Cc1c(O)ccc2ccccc12
inactive: [1] -32.7% | [2] -16.3% | [3] -34.5% | [4] -29.8% | [5] -38.6% | [6] -3.7%

COc1cc2ccc3c4cc(OC)c(OCc5ccccc5)cc4cnc3c2cc1OC
inactive: [1] 40.5% | [2] 0.45% | [3] 4.9% | [4] 18.9% | [5] 27.4% | [6] 23%

CC(=O)N=C1N(/C=C2\C(=O)Oc3ccccc3C2=O)C(=O)/C(=C/c2ccc3c(c2)OCO3)N1C
inactive: [1] 21.6% | [2] -5.55% | [3] 5.25% | [4] 9.4% | [5] -6.35% | [6] 10.5%

Cc1cc(C(=O)O)c(C#N)c(=O)n1C
inactive: [1] -1.55% | [2] 5.3% | [3] -12.6% | [4] -13.6% | [5] -12% | [6] 8.55%

C=C(C)C#CC(O)(C(=O)OC1CCN(C)CC1)C(C)C (stereo not given)
inactive: [1] -7.95% | [2] -14% | [3] -21.1% | [4] 7.2% | [5] 20.9% | [6] -22.1%

c1ccc(Cn2ccnc2CSCCSCc2nccn2Cc2ccccc2)cc1
inactive: [1] 17.5% | [2] 37.2% | [3] -5.8% | [4] 12.9% | [5] -0.65% | [6] 29.9%

CSCCNC(=O)CS(=O)(=O)c1ccc(N)cc1
inactive: [1] -10.3% | [2] -25.9% | [3] -7.65% | [4] -13.2% | [5] -2.35% | [6] -14.9%

Cc1cc(C)n(C2=NCCN2)n1
inactive: [1] -26.1% | [2] -33.7% | [3] -14.1% | [4] -33.2% | [5] 4.2% | [6] -17.6%

CC1=CC(=O)CC(C)(C)C1(O)/C=C/C(C)=C/C(=O)O (stereo not given)
inactive: [1] -11.6% | [2] -28.5% | [3] -56% | [4] -37% | [5] -41.7% | [6] 5.1%

Clc1cc2nnn(C3CCCCO3)c2cc1Cl (stereo not given)
inactive: [1] 9.75% | [2] -3.05% | [3] -23.4% | [4] -12.3% | [5] -0.9% | [6] 14.4%

COC(=O)C1=C(C(=O)OC)P2(C)(C)OC(c3ccccc3)CN2C1(c1ccccc1)c1ccccc1 (stereo not given)
inactive: [1] 18% | [2] 9.15% | [3] -2.4% | [4] -80% | [5] 0.3% | [6] 40.9%

C[N+](C)=c1ccc2nc3ccc(N)cc3sc-2c1
inactive: [1] -84.8% | [2] -59.5% | [3] -43.6% | [4] -66.7% | [5] -79.8% | [6] -76.8%

COC(=O)C(NC(=O)COc1ccccc1[N+](=O)[O-])C(=O)OC
inactive: [1] -15.2% | [2] -1.3% | [3] 0% | [4] 3% | [5] -12.6% | [6] -12.3%

CN1CCCn2c(nc3ccccc3c2=O)C1
inactive: [1] -1.4% | [2] -4.65% | [3] -5.55% | [4] 14.5% | [5] -0.5% | [6] -4.35%

Nc1nc(N)c(NC(=O)CCCO)c(=O)[nH]1
inactive: [1] -3.95% | [2] -2.35% | [3] -13.3% | [4] 6.8% | [5] -23.8% | [6] -53%

COCC(O)CC#N (stereo not given)
inactive: [1] 14.1% | [2] 4% | [3] -3.65% | [4] 7.65% | [5] 9.65% | [6] 3.9%

CC(C)CC(NC(=O)C1CCCN1)C(=O)NC(CC(C)C)C(=O)OC(C)(C)C (stereo not drawn) (H-Pro-Leu-Leu-OtBu; configuration not given here)
inactive: [1] 30.2% | [2] 26.6% | [3] 29.1% | [4] 19% | [5] -4.15% | [6] 30.9%

N#CC(=C1C=CC(=NO)C=C1)c1ccc(Cl)cc1
inactive: [1] -0.05% | [2] 2.5% | [3] 8.3% | [4] -124% | [5] 20.9% | [6] 1.9%

NC(=S)NN/C=C(\C=Nc1ccccc1)[N+](=O)[O-]
inactive: [1] 8.15% | [2] -3.3% | [3] 4.15% | [4] 0.4% | [5] 0.15% | [6] 1%

CCCCNc1ncnc2c1cnn2C
inactive: [1] -3.2% | [2] 18.9% | [3] -28.2% | [4] -11.9% | [5] -7.1% | [6] -4.3%

CC(=O)Nc1ncn(C)c1S(N)(=O)=O
inactive: [1] -4.3% | [2] -19.1% | [3] -1.45% | [4] -16.3% | [5] -7.9% | [6] 15.5%

N#C/C(=C\NC(=S)NCc1ccccc1)c1nc2ccccc2s1
inactive: [1] 54.1% | [2] 32.4% | [3] 53.5% | [4] 43.3% | [5] 30.5% | [6] 61.5%

c1ccc2c(c1)ccc1cccc[n+]12
inactive: [1] -25.4% | [2] -7.75% | [3] -13% | [4] -12.4% | [5] -16.7% | [6] -36.6%

NC(=O)c1ccc[n+](CCCCCCCCCCC(=O)[O-])c1
inactive: [1] -7% | [2] 7.05% | [3] 0.8% | [4] -15% | [5] 4.75% | [6] 1.95%

COC(=O)[C@H](Cc1c[nH]c2ccccc12)NP(=O)(O)OCC1C=CC(n2cc(C)c(=O)[nH]c2=O)O1 (stereo not given in full)
inactive: [1] -8.5% | [2] -7.75% | [3] -9.6% | [4] 6.8% | [5] -13.1% | [6] -49.7%

Nc1ccc(P(=O)(Nc2ccc3ccccc3c2)Nc2ccc3ccccc3c2)cc1
active: [1] 83.2% | [3] 89.2% | [4] 79.9% | [5] 83.2% | [6] 91.2%
inactive: [2] 67.5%

Cc1ccc(S(=O)(=O)NCNS(=O)(=O)c2ccc(C)cc2)cc1
inactive: [1] -37.5% | [2] -7% | [3] 2.05% | [4] 14% | [5] -15.8% | [6] -35.6%

CCOc1ccc(C(=O)CCC(=O)Nc2ccc(Br)cc2)cc1
inactive: [1] 13.1% | [2] 5.8% | [3] 13.1% | [4] -7.3% | [5] 8.75% | [6] 20.4%

CC(=O)C(C(=O)NCc1ccccc1)C(c1ccc2c(c1)OCO2)C(C(C)=O)C(=O)NCc1ccccc1 (stereo not given)
inactive: [1] -5.7% | [2] 1.25% | [3] -23.6% | [4] -17.3% | [5] -0.65% | [6] 0.45%

COc1nc(NC2OC(CO)C(O)C(O)C2O)c(/C=N/O)c(=O)n1C (stereo not given)
inactive: [1] 4.55% | [2] 2.25% | [3] -6.35% | [4] 6.8% | [5] 7.85% | [6] 4.45%

CCCC(O)c1ccccc1Cl (stereo not given)
inactive: [1] 21.8% | [2] 18.9% | [3] 24.9% | [4] 16% | [5] -28.4% | [6] 5.3%

CC1(C)OC(C2SCCS2)C2OC(=O)C(O[Si](C)(C)C(C)(C)C)C2O1 (stereo not given)
inactive: [1] 18.2% | [2] 16.2% | [3] 2.75% | [4] 0.9% | [5] -2.6% | [6] -1.5%
